Laboratory results reported in ChEMBL document CHEMBL3988442, “University of Dundee, Small-Polar-MMV Screening Library” (2021).

Molecular target: T1, Aspartate--tRNA(Asp/Asn) ligase (Mycobacterium tuberculosis (strain ATCC 25618 / H37Rv)) (UniProt P9WFW3); also: in the data most compounds retested in dose-response had high values
T1 sequence (whole entry): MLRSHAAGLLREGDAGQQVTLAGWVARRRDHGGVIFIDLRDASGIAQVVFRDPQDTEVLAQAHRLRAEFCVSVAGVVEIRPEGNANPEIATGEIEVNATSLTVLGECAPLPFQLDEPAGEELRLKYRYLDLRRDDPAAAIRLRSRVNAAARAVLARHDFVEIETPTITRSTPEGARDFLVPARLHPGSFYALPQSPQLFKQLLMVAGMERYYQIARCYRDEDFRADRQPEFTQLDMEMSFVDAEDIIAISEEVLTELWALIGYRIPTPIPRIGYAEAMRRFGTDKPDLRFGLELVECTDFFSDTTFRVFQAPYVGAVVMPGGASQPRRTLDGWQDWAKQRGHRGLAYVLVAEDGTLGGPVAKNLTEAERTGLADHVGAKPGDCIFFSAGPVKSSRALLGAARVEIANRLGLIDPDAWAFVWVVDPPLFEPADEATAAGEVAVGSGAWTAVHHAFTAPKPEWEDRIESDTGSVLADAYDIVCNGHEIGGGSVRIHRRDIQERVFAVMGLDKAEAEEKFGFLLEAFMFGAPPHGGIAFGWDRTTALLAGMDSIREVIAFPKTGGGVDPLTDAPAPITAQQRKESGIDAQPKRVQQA
Assay: Assay for Asp RNA synthetase-1 from Mycobacterium tuberculosis
Format: functional
Set-up: scale not given: direction of the effect not stated beside the values
Conditions: 30 µM

**Q.** With `CC(=O)N1CCC2(CCCN(Cc3ccc(Cl)c(C(F)(F)F)c3)C2)C1` (stereo not given) as the compound, how does the Percent Effect read?
**A.** 6.54%

**Q.** For `O=C(Cn1cnc(NC(=O)CC2CCCC2)n1)NCc1ccccc1`, which Percent Effect is on record?
**A.** -1.37%

**Q.** How did the Percent Effect turn out when `CCn1ccnc1CN1CCCN(C(=O)c2sccc2C#N)CC1` was run?
**A.** 1.71%

**Q.** How did the Percent Effect turn out when `Cc1ccc(C(=O)NC2CCN(C(=O)Nc3ccccn3)CC2)o1` was run?
**A.** 5.16%

**Q.** `Nc1nccc(NCc2cc3n(n2)CCCN(C2CCCCC2)C3)n1` was tested. Which Percent Effect did it give?
**A.** -6%

**Q.** How did the Percent Effect turn out when `Cc1cc2c(=O)n3c(nc2s1)CCN(C(=O)c1cnn(C)c1C)CC3` was run?
**A.** 0.849%

**Q.** With `Cc1ccc(C)c(C(NC(=O)C2CC2)c2cccnc2)c1` (stereo not given) as the compound, how does the Percent Effect read?
**A.** -0.277%

**Q.** Which Percent Effect does the source give for `Cc1cnc(CN(Cc2ccccc2)CC(O)c2cccs2)cn1` (stereo not given) here?
**A.** -1.43%

**Q.** Which Percent Effect does the source give for `CC(C)Oc1ncccc1CNC(=O)c1ccco1` here?
**A.** -4.72%

**Q.** With `CCc1nc(NCCCn2cccn2)c2c(n1)c(C)nn2C` as the compound, how does the Percent Effect read?
**A.** -0.755%

**Q.** `CCOc1ccnc(N2CCN(C(=O)c3cccc(C#N)c3)CC2)n1` was tested. Which Percent Effect did it give?
**A.** -3.26%

**Q.** Which Percent Effect does the source give for `CC(C)(C)OC(=O)CNC(=O)CCc1nnc(-c2ccsc2)o1` here?
**A.** 8.92%

**Q.** `COc1ccc(CCN2CCCC(Cn3nc(C)nc3C)C2)cc1` (stereo not given) was tested. Which Percent Effect did it give?
**A.** -3.48%

**Q.** With `O=C(NCCc1nnc2n1CCC2)NCC1(c2cccc(F)c2)CC1` as the compound, how does the Percent Effect read?
**A.** -2.55%

**Q.** With `CNc1cc2c(nn1)CCN(C(=O)c1cccc3c1OCO3)C2` as the compound, how does the Percent Effect read?
**A.** -7.31%

**Q.** Which Percent Effect does the source give for `O=C(COCc1ccccc1)N1CCCC(n2cncn2)C1` (stereo not given) here?
**A.** -3.66%

**Q.** `O=C(CCc1cscn1)N1CCCC1c1noc(C2CC2)n1` (stereo not given) was tested. Which Percent Effect did it give?
**A.** -1.43%

**Q.** `Cc1cnn(CC2CN(Cc3cccc(OCC(N)=O)c3)CCO2)c1` (stereo not given) was tested. Which Percent Effect did it give?
**A.** -5.07%

**Q.** Which Percent Effect does the source give for `COc1ncccc1C(=O)N1CCCC(c2cc(C)[nH]n2)C1` (stereo not given) here?
**A.** -4.25%

**Q.** `COCc1nc(C(=O)N2CCCCC2Cn2cccn2)cs1` (stereo not given) was tested. Which Percent Effect did it give?
**A.** 1.01%

**Q.** Which Percent Effect does the source give for `CN(Cc1ccsc1)C(=O)CN1CCCC1Cn1cccn1` (stereo not given) here?
**A.** 2.25%

**Q.** For `CCc1noc(C2CCN(C(=O)CCn3nc(C)cc3C)CC2)n1`, which Percent Effect is on record?
**A.** 8.14%

**Q.** With `Cc1noc(C)c1CN1C(=O)[C@H]2CC[C@@H]1CN(Cc1cccnc1N)C2` as the compound, how does the Percent Effect read?
**A.** 3.56%

**Q.** `Cc1nc(N2CCCC2)nc2c1CN(C(=O)N1CCOCC1)CC2` was tested. Which Percent Effect did it give?
**A.** 0.478%

**Q.** Which Percent Effect does the source give for `CN(CCc1cccs1)C1CCCN(Cc2noc(C3CC3)n2)C1` (stereo not given) here?
**A.** -1.53%

**Q.** Which Percent Effect does the source give for `O=C(CCn1ccccc1=O)Nc1ccc(F)c(Cl)c1` here?
**A.** 5.06%

**Q.** `COc1ccc(CNC2CCN(CCc3ccncc3)CC2)cc1O` was tested. Which Percent Effect did it give?
**A.** 5.98%

**Q.** With `COCCN1CCN(C(C)C(=O)Nc2ccnn2C(C)C)CC1` (stereo not given) as the compound, how does the Percent Effect read?
**A.** 0.69%

**Q.** With `CCn1ncc2c1C(COCC1CC1)CN(C(=O)c1cccs1)C2` (stereo not given) as the compound, how does the Percent Effect read?
**A.** -1.73%

**Q.** `COc1ccc(C(C(=O)O)N2CCCN(C3CCCCC3)CC2)cn1` (stereo not given) was tested. Which Percent Effect did it give?
**A.** 2.16%

**Q.** `COCCn1cc(C(=O)N2CCCC2c2cccc(F)c2)ccc1=O` (stereo not given) was tested. Which Percent Effect did it give?
**A.** 0.301%

**Q.** `O=C(CC1CC1)NCc1cc(=O)n2c(n1)CN(Cc1ccoc1)CCC2` was tested. Which Percent Effect did it give?
**A.** -2.64%

**Q.** For `CC(C)c1nc(C2CCCN2C(=O)c2nccnc2N)no1` (stereo not given), which Percent Effect is on record?
**A.** -5.36%

**Q.** Which Percent Effect does the source give for `O=C1CC(c2ccc(F)c(F)c2)c2snc(C(=O)O)c2N1` (stereo not given) here?
**A.** 3.57%

**Q.** For `Cc1ccc(C)c(OCCN2CCC(N3CCNC3=O)CC2)c1`, which Percent Effect is on record?
**A.** 0.583%

**Q.** With `O=C(NCCc1c[nH]cn1)c1ccc2c(c1)C(=O)N(C1CC1)C2=O` as the compound, how does the Percent Effect read?
**A.** -1.45%

**Q.** How did the Percent Effect turn out when `Cc1nc(N(C)C)nc2c1COCC21CCN(C(=O)NC(C)C)C1` (stereo not given) was run?
**A.** 2.63%

**Q.** Which Percent Effect does the source give for `CN(C)C(=O)CC1CC2(CCN(CC3CC3)CC2)c2cc(F)ccc21` (stereo not given) here?
**A.** 2.15%

**Q.** With `O=C(Cn1ccnc1)N1C[C@@H]2CC[C@H](Oc3ccccc3Cl)[C@@H]2C1` as the compound, how does the Percent Effect read?
**A.** -0.551%

**Q.** For `Cc1ccc(CN2CCc3ncnc(-c4ccc(F)cc4)c3CC2)o1`, which Percent Effect is on record?
**A.** 5.12%

Molecular target: Shiga toxin 2 (Escherichia coli O157:H7) (UniProt P09385+P09386)
Assay: E. coli 0.157:H7 Shiga Toxin SOP - stx2 screening assay
Format: functional
Set-up: scale not given: direction of the effect not stated beside the values
Conditions: 30 µM

**Q.** For `CC(=O)N1CCC2(CCCN(Cc3ccc(Cl)c(C(F)(F)F)c3)C2)C1` (stereo not given), which Percent Effect is on record?
**A.** 4.87%

**Q.** With `O=C(Cn1cnc(NC(=O)CC2CCCC2)n1)NCc1ccccc1` as the compound, how does the Percent Effect read?
**A.** 12.3%

**Q.** Which Percent Effect does the source give for `CCn1ccnc1CN1CCCN(C(=O)c2sccc2C#N)CC1` here?
**A.** 2.81%

**Q.** With `Cc1ccc(C(=O)NC2CCN(C(=O)Nc3ccccn3)CC2)o1` as the compound, how does the Percent Effect read?
**A.** 25.6%

**Q.** Which Percent Effect does the source give for `Nc1nccc(NCc2cc3n(n2)CCCN(C2CCCCC2)C3)n1` here?
**A.** -9.53%

**Q.** Which Percent Effect does the source give for `Cc1cc2c(=O)n3c(nc2s1)CCN(C(=O)c1cnn(C)c1C)CC3` here?
**A.** 5.44%

**Q.** For `Cc1ccc(C)c(C(NC(=O)C2CC2)c2cccnc2)c1` (stereo not given), which Percent Effect is on record?
**A.** -13.4%

**Q.** How did the Percent Effect turn out when `Cc1cnc(CN(Cc2ccccc2)CC(O)c2cccs2)cn1` (stereo not given) was run?
**A.** -15.5%

**Q.** How did the Percent Effect turn out when `CC(C)Oc1ncccc1CNC(=O)c1ccco1` was run?
**A.** -7.65%

**Q.** `CCc1nc(NCCCn2cccn2)c2c(n1)c(C)nn2C` was tested. Which Percent Effect did it give?
**A.** -14.3%

**Q.** How did the Percent Effect turn out when `CCOc1ccnc(N2CCN(C(=O)c3cccc(C#N)c3)CC2)n1` was run?
**A.** 40.5%

**Q.** For `CC(C)(C)OC(=O)CNC(=O)CCc1nnc(-c2ccsc2)o1`, which Percent Effect is on record?
**A.** -21.2%

**Q.** How did the Percent Effect turn out when `COc1ccc(CCN2CCCC(Cn3nc(C)nc3C)C2)cc1` (stereo not given) was run?
**A.** -52.1%

**Q.** `O=C(NCCc1nnc2n1CCC2)NCC1(c2cccc(F)c2)CC1` was tested. Which Percent Effect did it give?
**A.** 4.87%

**Q.** Which Percent Effect does the source give for `CNc1cc2c(nn1)CCN(C(=O)c1cccc3c1OCO3)C2` here?
**A.** 1.76%

**Q.** `O=C(COCc1ccccc1)N1CCCC(n2cncn2)C1` (stereo not given) was tested. Which Percent Effect did it give?
**A.** 22.6%

**Q.** For `O=C(CCc1cscn1)N1CCCC1c1noc(C2CC2)n1` (stereo not given), which Percent Effect is on record?
**A.** 22.4%

**Q.** How did the Percent Effect turn out when `Cc1cnn(CC2CN(Cc3cccc(OCC(N)=O)c3)CCO2)c1` (stereo not given) was run?
**A.** 8.76%

**Q.** Which Percent Effect does the source give for `COc1ncccc1C(=O)N1CCCC(c2cc(C)[nH]n2)C1` (stereo not given) here?
**A.** 5.54%

**Q.** Which Percent Effect does the source give for `COCc1nc(C(=O)N2CCCCC2Cn2cccn2)cs1` (stereo not given) here?
**A.** 16.6%

**Q.** Which Percent Effect does the source give for `CN(Cc1ccsc1)C(=O)CN1CCCC1Cn1cccn1` (stereo not given) here?
**A.** -9.42%

**Q.** `CCc1noc(C2CCN(C(=O)CCn3nc(C)cc3C)CC2)n1` was tested. Which Percent Effect did it give?
**A.** -32.8%

**Q.** `Cc1noc(C)c1CN1C(=O)[C@H]2CC[C@@H]1CN(Cc1cccnc1N)C2` was tested. Which Percent Effect did it give?
**A.** -24.1%

**Q.** For `Cc1nc(N2CCCC2)nc2c1CN(C(=O)N1CCOCC1)CC2`, which Percent Effect is on record?
**A.** -3.98%

**Q.** `CN(CCc1cccs1)C1CCCN(Cc2noc(C3CC3)n2)C1` (stereo not given) was tested. Which Percent Effect did it give?
**A.** 16.2%

**Q.** With `O=C(CCn1ccccc1=O)Nc1ccc(F)c(Cl)c1` as the compound, how does the Percent Effect read?
**A.** -7.92%

**Q.** For `COc1ccc(CNC2CCN(CCc3ccncc3)CC2)cc1O`, which Percent Effect is on record?
**A.** -49.6%

**Q.** `COCCN1CCN(C(C)C(=O)Nc2ccnn2C(C)C)CC1` (stereo not given) was tested. Which Percent Effect did it give?
**A.** -2.27%

**Q.** Which Percent Effect does the source give for `CCn1ncc2c1C(COCC1CC1)CN(C(=O)c1cccs1)C2` (stereo not given) here?
**A.** 33.1%

**Q.** How did the Percent Effect turn out when `COc1ccc(C(C(=O)O)N2CCCN(C3CCCCC3)CC2)cn1` (stereo not given) was run?
**A.** 0.0125%

**Q.** `COCCn1cc(C(=O)N2CCCC2c2cccc(F)c2)ccc1=O` (stereo not given) was tested. Which Percent Effect did it give?
**A.** -4.86%

**Q.** How did the Percent Effect turn out when `O=C(CC1CC1)NCc1cc(=O)n2c(n1)CN(Cc1ccoc1)CCC2` was run?
**A.** -17%

**Q.** With `CC(C)c1nc(C2CCCN2C(=O)c2nccnc2N)no1` (stereo not given) as the compound, how does the Percent Effect read?
**A.** -16.2%

**Q.** How did the Percent Effect turn out when `O=C1CC(c2ccc(F)c(F)c2)c2snc(C(=O)O)c2N1` (stereo not given) was run?
**A.** -5.34%

**Q.** Which Percent Effect does the source give for `Cc1ccc(C)c(OCCN2CCC(N3CCNC3=O)CC2)c1` here?
**A.** -1.43%

**Q.** For `O=C(NCCc1c[nH]cn1)c1ccc2c(c1)C(=O)N(C1CC1)C2=O`, which Percent Effect is on record?
**A.** -47.1%

**Q.** With `Cc1nc(N(C)C)nc2c1COCC21CCN(C(=O)NC(C)C)C1` (stereo not given) as the compound, how does the Percent Effect read?
**A.** -1.42%

**Q.** For `CN(C)C(=O)CC1CC2(CCN(CC3CC3)CC2)c2cc(F)ccc21` (stereo not given), which Percent Effect is on record?
**A.** -3.11%

**Q.** `O=C(Cn1ccnc1)N1C[C@@H]2CC[C@H](Oc3ccccc3Cl)[C@@H]2C1` was tested. Which Percent Effect did it give?
**A.** 13.9%

**Q.** How did the Percent Effect turn out when `Cc1ccc(CN2CCc3ncnc(-c4ccc(F)cc4)c3CC2)o1` was run?
**A.** -19.5%
